{
  "source": "PubChem BioAssay (EPA / NIEHS)",
  "note": "Activity calls are given as the source filed them. Rule for the calls: active = hit-call score of the fitted dose curve at least 0.9, where 1 is the maximum; inactive = score below 0.9.",
  "data": [
    {"read-out": "Monokine induced gamma interferon (MIG), CXCL9 (gene 4283)", "assay": "BSK_SAg_MIG: BioMAP Diversity Plus: SAg Assay for Monokine induced gamma interferon (MIG) Biomarker Activity (AID 2283092)", "settings": "primary human HUVEC with PBMC; actives raise or lower the signal", "experimental": "BSK_SAg is a cell-based, multiplexed-readout assay that uses umbilical vein endothelium and peripheral blood mononuclear cells, a human vascular primary cell co-culture, with measurements taken at 24 hours after chemical dosing in a 96-well plate.BSK_SAg_MIG is an assay component measured in the BSK_SAg assay. It measures MIG antibody related to regulation of gene expression using ELISA technology.Data from the assay component BSK_SAg_MIG was analyzed into 1 assay endpoint. This assay endpoint, BSK_SAg_MIG, was analyzed with bidirectional fitting relative to DMSO as the negative control and baseline of activity. Using a type of binding reporter, gain or loss-of-signal activity can be used to understand changes in the signaling as they relate to the gene CXCL9. Furthermore, this assay endpoint can be referred to as a primary readout, because this assay has produced multiple assay endpoints where this one serves a signaling function. To generalize the intended target to other relatable targets, this assay endpoint is annotated to the cytokine intended target family, where the subfamily is chemotactic factor.\nThe levels of cell surface (or secreted, indicated by the prefix \"s\") biomarker endpoints were measured by ELISA. Overt cytotoxicity to cells in confluent adherent cultures (all systems other than the BT system) was assessed by measuring total protein levels using sulforhodamine B (SRB) staining in parallel cultures at the time of biomarker measurements, indicated as SRB endpoints. For proliferation assays for adherent cell types, individual cell types are cultured at sub-confluence and relative cell numbers quantified by SRB staining at time points optimized for each system (48 h: 3C and CASM3C systems; 72 h: BT and HDF3CGF systems; 96 h: SAg system). SRB was performed by staining cells with 0.1% SRB after fixation with 10% TCA and reading wells at 560 nm.Viability and proliferation of PBMC (T cells) was quantified by Alamar Blue reduction for the SAg and BT systems. For PBMC viability (referred to as PBMC Cytotoxicity within the assay endpoint names), cells were plated (75,000/well in a 96-well plate) and then chemical samples added for 1 h before addition of activators, SEB and TSST-1 (20 ng/mL final concentration each). Cells were incubated for 90 h. Then, Alamar Blue (20 uL/well) (Invitrogen, Cat DAL1100) was added for 6 h, and the plates were read with a fluorescence microplate reader at 546/580 nm (excitation/emission). For PBMC proliferation, cells were plated and activated as above but incubated for only 16 h prior to addition of Alamar Blue. Plates were read after 6 h.", "values": [
      {"smiles": "C=CC(=C)CCC=C(C)C", "outcome": "inactive"},
      {"smiles": "CC[C@H](C)C(=O)O[C@H]1C[C@@H](C)C=C2C=C[C@H](C)[C@H](CC[C@@H]3C[C@@H](O)CC(=O)O3)[C@H]21", "outcome": "inactive"},
      {"smiles": "Cn1c(=O)cc(Oc2ccc(F)cc2F)c2cnc(NCC(C)(C)O)nc21", "outcome": "inactive"},
      {"smiles": "COCCOc1cc2cc(C(=O)NC3CCN(C(C)C)CC3)n(CC(=O)Nc3ccc(Cl)cn3)c2cn1", "outcome": "inactive"},
      {"smiles": "On1ccccc1=S", "AC50": "19.8 µM (active)"},
      {"smiles": "CC(=O)c1ccc2c(c1)[C@H](NC(=O)c1ccc(F)cc1)[C@@H](O)C(C)(C)O2", "outcome": "inactive"},
      {"smiles": "O=C(O)c1cccc(Oc2ccccc2)c1", "outcome": "inactive"},
      {"smiles": "Cn1cnc([N+](=O)[O-])c1Sc1ncnc2nc[nH]c12", "outcome": "inactive"},
      {"smiles": "CC/C(=C\\C(=N/O)C(N)=O)C(C)[N+](=O)[O-]", "note": "(stereo not given)", "outcome": "inactive"},
      {"smiles": "CC[C@H]1OC(=O)[C@H](C)[C@@H](O[C@H]2C[C@@](C)(OC)[C@@H](O)[C@H](C)O2)[C@H](C)[C@@H](O[C@@H]2O[C@H](C)C[C@H](N(C)C)[C@H]2O)[C@](C)(O)C[C@@H](C)C(=O)[C@H](C)[C@@H](O)[C@]1(C)O", "outcome": "inactive"},
      {"smiles": "O=C(OC[C@H]1O[C@@H](OC(=O)c2cc(O)c(O)c(OC(=O)c3cc(O)c(O)c(O)c3)c2)[C@H](OC(=O)c2cc(O)c(O)c(OC(=O)c3cc(O)c(O)c(O)c3)c2)[C@@H](OC(=O)c2cc(O)c(O)c(OC(=O)c3cc(O)c(O)c(O)c3)c2)[C@@H]1OC(=O)c1cc(O)c(O)c(OC(=O)c2cc(O)c(O)c(O)c2)c1)c1cc(O)c(O)c(OC(=O)c2cc(O)c(O)c(O)c2)c1", "outcome": "inactive"},
      {"smiles": "CC(C)(O)c1coc(S(=O)(=O)NC(=O)Nc2c3c(cc4c2CCC4)CCC3)c1", "outcome": "inactive"},
      {"smiles": "CCCCCCc1ccc(O)cc1O", "AC50": "36.8 µM (active)"},
      {"smiles": "O=C(O)CC(O)C(=O)O", "note": "(stereo not given)", "outcome": "inactive"},
      {"smiles": "Cn1c(=O)c2c(ncn2C)n(C)c1=O", "outcome": "inactive"},
      {"smiles": "O=C(CCCCCCCCc1cccnc1)N1CCC(C=C(c2ccccc2)c2ccccc2)CC1", "AC50": "8.63 µM (active)"},
      {"smiles": "O=C(O)CCN(C1(C(=O)NO)CCCC1)S(=O)(=O)c1ccc(Oc2ccc(F)cc2)cc1", "outcome": "inactive"},
      {"smiles": "CC(C)CCO", "outcome": "inactive"},
      {"smiles": "Nc1nc2ncc(CNc3ccc(C(=O)N[C@@H](CCC(=O)O)C(=O)O)cc3)nc2c(=O)[nH]1", "outcome": "inactive"},
      {"smiles": "CCOC(=O)c1ccc(C2CCC(NC[C@H](O)COc3ccc(O)c(NS(C)(=O)=O)c3)CC2)cc1", "note": "(stereo not given in full)", "outcome": "inactive"},
      {"smiles": "Nc1cccc(N)c1", "outcome": "inactive"},
      {"smiles": "CCc1cc(SCc2sc(-c3ccc(C(F)(F)F)cc3)nc2CN2CCN(c3ccc(OC)cc3)CC2)ccc1OCC(=O)O", "AC50": "14.1 µM (active)"},
      {"smiles": "C1=CCCC=CCCC=CCC1", "outcome": "inactive"},
      {"smiles": "CCCCC(CC)COC(=O)CCCCCCCCC(=O)OCC(CC)CCCC", "note": "(stereo not given)", "outcome": "inactive"},
      {"smiles": "C[C@](N)(Cc1ccc(O)c(O)c1)C(=O)O", "outcome": "inactive"},
      {"smiles": "O=C1OC(=O)C2C3C=CC(C3)C12", "note": "(stereo not given)", "outcome": "inactive"},
      {"smiles": "O=c1[nH]c2ccc(S(=O)CCN3CCC(Cc4ccc(F)cc4)CC3)cc2o1", "note": "(stereo not given)", "outcome": "inactive"},
      {"smiles": "Nc1ccc(Nc2ccccc2)cc1", "AC50": "15.7 µM (active)"},
      {"smiles": "COC(=O)c1ccccc1O", "outcome": "inactive"},
      {"smiles": "O=C(O)c1cccc(N(Cc2cccnc2)c2ccc(OC(F)F)c(OC(F)F)c2)c1", "outcome": "inactive"},
      {"smiles": "Oc1ccc2c(c1)-c1ccccc1C2", "outcome": "inactive"},
      {"smiles": "CCCCC(CC)COC(=O)c1ccc(C(=O)OCC(CC)CCCC)cc1", "note": "(stereo not given)", "outcome": "inactive"},
      {"smiles": "O=C1CCCCCN1", "outcome": "inactive"},
      {"smiles": "CC(O)CN(CCN(CC(C)O)CC(C)O)CC(C)O", "note": "(stereo not given)", "outcome": "inactive"},
      {"smiles": "CCN(C(=O)c1cc(C)cc(OC[C@H](C)Nc2ccncc2)c1)C(C)C", "outcome": "inactive"},
      {"smiles": "CC(=O)OCCC(C)C", "outcome": "inactive"},
      {"smiles": "CCOCCO", "outcome": "inactive"},
      {"smiles": "CC1(C)C(=O)N(Br)C(=O)N1Br", "outcome": "inactive"},
      {"smiles": "CC(C)c1cccc(C(C)C)c1N1C(=O)c2ccc(O)cc2C1=O", "AC50": "32 µM (active)"},
      {"smiles": "O=P(OC(CCl)CCl)(OC(CCl)CCl)OC(CCl)CCl", "outcome": "inactive"}
    ]}
  ]
}
